# In the supplement of paper PMC11732987, “Enantioselective OTUD7B fragment discovery through chemoproteomics screening and high-throughput optimisation” (Communications Chemistry, 2025):
# Values without a mark were called inactive.
# Legend:
# Assay in all cases: log2 ratio of Biotin-Ahx-Ub-VS probe labelling (fragment/DMSO); higher = less target engagement (more negative = stronger competition), active = hit call of the paper (q ≤ 0.05, log2 ratio ≤ -1)
# Conditions in all cases: compound concentration: 200 uM; treatment time: 3 h
# USP19 = molecular target: T1, USP19 (UniProt O94966)
# T1 sequence (whole entry): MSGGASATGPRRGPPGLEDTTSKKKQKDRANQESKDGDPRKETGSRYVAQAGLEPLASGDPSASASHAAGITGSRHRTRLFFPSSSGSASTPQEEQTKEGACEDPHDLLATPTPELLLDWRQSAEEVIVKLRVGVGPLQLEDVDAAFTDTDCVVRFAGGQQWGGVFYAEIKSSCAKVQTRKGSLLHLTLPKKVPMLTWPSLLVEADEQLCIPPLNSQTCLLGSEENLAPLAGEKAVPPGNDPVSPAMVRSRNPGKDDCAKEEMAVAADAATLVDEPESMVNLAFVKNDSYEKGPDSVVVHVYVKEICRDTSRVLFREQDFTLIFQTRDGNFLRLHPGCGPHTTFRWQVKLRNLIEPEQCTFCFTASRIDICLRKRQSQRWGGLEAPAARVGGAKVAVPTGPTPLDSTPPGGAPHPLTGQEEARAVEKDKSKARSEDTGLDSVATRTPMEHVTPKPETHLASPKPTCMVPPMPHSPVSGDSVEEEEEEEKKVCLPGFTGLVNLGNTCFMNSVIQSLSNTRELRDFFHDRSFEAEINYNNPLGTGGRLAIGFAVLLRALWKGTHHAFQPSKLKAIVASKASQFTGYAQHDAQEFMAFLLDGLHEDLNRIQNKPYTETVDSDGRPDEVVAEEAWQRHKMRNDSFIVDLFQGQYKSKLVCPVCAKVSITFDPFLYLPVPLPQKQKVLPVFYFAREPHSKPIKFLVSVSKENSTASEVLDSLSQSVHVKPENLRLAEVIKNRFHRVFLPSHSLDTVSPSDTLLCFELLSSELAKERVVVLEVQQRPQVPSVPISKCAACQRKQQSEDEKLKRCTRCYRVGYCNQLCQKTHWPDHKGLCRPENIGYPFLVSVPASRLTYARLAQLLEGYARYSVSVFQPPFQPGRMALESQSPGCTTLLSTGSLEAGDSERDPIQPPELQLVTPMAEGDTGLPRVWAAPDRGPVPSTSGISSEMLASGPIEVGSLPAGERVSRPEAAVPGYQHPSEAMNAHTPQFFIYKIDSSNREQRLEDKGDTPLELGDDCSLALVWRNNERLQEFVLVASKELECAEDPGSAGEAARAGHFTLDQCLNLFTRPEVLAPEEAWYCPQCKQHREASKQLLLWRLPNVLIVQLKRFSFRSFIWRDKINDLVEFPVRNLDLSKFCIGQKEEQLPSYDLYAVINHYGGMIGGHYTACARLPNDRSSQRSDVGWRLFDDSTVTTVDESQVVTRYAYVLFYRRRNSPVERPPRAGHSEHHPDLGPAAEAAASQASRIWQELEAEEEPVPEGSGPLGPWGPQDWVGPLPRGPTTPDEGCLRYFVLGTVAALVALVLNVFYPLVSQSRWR
# Summary of the method: (§1)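 Global-median-normalised Spectronaut label-free quantities were compared by unpaired t-test, and values are average log2 ratios of fragment over vehicle. Only proteins with ≥2 unique peptides were used. HEK293T lysate (495 µg per sample) was treated in triplicate with fragment at 200 µM or vehicle for 3 h and then with Biotin-Ahx-Ub-VS at 0.5 µM final for 1 h. Labelled DUBs were then NeutrAvidin-enriched, digested with LysC and trypsin, and run by diaPASEF LC-MS/MS.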
# USP24 = USP24 (UniProt Q9UPU5)
# Summary of the method: as §1
# USP25 = molecular target: T2, USP25 (UniProt Q9UHP3)
# T2 sequence (whole entry): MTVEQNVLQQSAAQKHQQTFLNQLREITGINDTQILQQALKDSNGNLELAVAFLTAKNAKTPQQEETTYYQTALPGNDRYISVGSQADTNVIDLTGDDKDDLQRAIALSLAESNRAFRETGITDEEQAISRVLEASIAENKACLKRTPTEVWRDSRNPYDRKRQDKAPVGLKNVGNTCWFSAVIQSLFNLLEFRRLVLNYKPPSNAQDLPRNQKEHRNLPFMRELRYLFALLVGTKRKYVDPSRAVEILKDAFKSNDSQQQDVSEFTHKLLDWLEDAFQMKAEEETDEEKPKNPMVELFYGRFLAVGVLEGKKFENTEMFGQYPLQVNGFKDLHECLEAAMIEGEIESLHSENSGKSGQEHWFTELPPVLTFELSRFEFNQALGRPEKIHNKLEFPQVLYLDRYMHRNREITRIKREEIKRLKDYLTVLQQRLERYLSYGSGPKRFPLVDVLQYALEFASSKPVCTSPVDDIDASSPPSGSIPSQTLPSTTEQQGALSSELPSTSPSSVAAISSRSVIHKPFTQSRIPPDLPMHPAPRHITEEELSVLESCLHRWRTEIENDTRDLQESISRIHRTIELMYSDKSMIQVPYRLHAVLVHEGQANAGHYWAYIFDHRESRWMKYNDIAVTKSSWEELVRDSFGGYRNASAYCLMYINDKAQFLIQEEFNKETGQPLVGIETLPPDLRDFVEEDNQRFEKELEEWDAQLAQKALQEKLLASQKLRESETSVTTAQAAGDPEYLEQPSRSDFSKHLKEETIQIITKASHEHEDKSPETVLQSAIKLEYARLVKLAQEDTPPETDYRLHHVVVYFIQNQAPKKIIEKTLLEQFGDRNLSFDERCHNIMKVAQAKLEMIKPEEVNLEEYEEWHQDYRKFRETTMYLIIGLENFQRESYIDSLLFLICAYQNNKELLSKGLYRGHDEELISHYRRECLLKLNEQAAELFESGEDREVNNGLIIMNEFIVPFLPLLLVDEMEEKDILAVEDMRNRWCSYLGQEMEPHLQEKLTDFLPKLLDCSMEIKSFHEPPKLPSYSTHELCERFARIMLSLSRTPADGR
# Summary of the method: as §1
# USP28 = molecular target: T3, USP28 (UniProt Q96RU2)
# T3 sequence (whole entry): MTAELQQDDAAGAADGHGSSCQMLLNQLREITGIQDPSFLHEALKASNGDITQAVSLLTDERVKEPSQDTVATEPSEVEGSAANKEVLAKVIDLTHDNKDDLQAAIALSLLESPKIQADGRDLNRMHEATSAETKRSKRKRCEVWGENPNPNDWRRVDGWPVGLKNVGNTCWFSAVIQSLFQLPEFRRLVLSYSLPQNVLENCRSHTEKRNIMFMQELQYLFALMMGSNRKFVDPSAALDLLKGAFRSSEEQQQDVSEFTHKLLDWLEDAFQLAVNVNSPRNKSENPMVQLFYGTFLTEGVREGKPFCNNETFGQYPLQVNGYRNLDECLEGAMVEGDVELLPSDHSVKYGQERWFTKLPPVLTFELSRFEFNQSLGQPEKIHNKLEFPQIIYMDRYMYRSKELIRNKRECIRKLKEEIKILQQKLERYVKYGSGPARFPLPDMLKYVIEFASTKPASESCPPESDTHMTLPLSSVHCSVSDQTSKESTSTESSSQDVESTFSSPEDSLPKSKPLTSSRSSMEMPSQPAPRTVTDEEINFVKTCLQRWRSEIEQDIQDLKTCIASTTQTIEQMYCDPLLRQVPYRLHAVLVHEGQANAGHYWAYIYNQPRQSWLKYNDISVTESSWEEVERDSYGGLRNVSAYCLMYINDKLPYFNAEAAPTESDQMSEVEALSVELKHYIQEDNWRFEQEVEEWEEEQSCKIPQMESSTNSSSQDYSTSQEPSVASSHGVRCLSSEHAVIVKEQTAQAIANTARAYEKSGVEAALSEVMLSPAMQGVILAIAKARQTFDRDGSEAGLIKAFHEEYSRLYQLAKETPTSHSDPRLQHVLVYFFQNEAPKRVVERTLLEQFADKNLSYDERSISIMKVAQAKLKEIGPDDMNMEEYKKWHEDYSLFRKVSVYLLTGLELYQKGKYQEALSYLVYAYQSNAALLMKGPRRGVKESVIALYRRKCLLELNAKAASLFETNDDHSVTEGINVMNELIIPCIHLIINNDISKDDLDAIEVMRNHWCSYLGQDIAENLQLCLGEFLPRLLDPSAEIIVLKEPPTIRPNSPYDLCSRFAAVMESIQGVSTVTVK
# Summary of the method: as §1
# Sequence of USP24 (Q9UPU5 whole entry): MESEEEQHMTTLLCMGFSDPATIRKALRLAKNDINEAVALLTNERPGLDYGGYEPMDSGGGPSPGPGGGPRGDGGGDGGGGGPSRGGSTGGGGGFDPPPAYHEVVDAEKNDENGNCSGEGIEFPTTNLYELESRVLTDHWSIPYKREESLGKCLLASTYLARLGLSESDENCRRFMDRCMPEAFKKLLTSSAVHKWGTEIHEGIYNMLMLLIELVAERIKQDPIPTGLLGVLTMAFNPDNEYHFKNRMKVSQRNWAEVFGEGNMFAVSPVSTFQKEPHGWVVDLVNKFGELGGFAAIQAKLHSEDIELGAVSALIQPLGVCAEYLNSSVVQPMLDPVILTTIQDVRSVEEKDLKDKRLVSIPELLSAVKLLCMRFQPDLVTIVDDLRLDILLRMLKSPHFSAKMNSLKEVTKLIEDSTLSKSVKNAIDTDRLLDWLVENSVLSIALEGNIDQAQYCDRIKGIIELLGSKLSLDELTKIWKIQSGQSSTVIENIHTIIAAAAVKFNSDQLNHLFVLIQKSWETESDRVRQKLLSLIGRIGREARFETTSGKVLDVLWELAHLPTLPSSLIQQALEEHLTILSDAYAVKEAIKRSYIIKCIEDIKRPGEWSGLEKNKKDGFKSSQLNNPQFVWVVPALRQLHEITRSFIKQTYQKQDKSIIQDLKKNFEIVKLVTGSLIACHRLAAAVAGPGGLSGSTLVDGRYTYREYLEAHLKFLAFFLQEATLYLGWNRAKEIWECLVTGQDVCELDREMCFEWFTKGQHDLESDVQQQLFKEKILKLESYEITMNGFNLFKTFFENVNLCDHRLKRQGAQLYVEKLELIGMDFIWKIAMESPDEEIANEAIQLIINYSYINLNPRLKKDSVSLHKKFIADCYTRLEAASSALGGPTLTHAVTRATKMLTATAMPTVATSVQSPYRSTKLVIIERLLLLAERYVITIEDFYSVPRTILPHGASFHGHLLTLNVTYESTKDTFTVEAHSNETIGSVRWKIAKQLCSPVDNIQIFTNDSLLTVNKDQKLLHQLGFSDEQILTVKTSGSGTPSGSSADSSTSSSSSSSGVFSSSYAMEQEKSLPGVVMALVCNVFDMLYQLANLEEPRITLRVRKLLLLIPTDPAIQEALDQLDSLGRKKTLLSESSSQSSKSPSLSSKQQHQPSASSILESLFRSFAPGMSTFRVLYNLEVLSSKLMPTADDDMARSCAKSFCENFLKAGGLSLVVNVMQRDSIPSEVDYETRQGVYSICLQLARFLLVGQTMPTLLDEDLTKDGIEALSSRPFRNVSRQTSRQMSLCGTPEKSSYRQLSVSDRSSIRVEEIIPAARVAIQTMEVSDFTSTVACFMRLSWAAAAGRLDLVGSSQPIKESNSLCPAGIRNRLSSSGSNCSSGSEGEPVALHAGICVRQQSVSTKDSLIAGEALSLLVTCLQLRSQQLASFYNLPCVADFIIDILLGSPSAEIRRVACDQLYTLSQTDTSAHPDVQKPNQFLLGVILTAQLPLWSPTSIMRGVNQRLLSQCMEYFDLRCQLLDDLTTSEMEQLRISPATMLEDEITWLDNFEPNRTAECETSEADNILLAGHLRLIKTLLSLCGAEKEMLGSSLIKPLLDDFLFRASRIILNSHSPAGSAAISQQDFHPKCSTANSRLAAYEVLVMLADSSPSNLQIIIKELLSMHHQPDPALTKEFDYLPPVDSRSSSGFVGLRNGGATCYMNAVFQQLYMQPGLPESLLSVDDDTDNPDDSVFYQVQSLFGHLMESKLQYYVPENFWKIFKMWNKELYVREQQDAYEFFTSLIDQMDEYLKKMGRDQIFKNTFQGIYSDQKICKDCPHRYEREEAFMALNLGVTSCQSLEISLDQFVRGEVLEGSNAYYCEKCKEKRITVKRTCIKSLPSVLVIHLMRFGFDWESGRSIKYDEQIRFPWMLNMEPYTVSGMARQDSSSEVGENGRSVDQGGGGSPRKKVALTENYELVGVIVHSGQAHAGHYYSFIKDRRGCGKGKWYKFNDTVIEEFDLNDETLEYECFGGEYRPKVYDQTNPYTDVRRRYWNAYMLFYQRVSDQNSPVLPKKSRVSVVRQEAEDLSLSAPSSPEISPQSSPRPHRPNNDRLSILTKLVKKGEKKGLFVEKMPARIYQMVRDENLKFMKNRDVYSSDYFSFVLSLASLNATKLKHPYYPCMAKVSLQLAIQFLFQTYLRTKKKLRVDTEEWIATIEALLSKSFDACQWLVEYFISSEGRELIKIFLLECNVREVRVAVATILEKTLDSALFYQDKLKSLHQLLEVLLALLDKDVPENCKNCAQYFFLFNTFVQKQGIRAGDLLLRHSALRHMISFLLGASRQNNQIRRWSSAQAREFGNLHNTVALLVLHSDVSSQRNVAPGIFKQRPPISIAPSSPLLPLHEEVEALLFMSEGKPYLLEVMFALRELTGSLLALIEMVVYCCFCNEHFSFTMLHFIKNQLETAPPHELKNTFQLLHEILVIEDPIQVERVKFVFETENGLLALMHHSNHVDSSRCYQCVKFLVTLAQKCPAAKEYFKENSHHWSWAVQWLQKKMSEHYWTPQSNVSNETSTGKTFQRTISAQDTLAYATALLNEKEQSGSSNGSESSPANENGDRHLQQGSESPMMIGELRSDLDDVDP
structure (smiles),measurement,setting,value
CCC1c2ccsc2CCN1C(=O)CCl (centres undefined),log2 ratio of Biotin-Ahx-Ub-VS probe labelling,USP19,-0.544
same,log2 ratio of Biotin-Ahx-Ub-VS probe labelling,USP24,-1.31 (active)
same,log2 ratio of Biotin-Ahx-Ub-VS probe labelling,USP25,-0.177
same,log2 ratio of Biotin-Ahx-Ub-VS probe labelling,USP28,-0.461
